# In the library only some 3.6% were active in any assay of this set; here they are far more common.
# PI5P4Ka inh: qHTS for Inhibitors of phosphatidylinositol 5-phosphate 4-kinase (PI5P4K). Phosphatidylinositol 5-phosphate 4-kinase type-2 alpha (Homo sapiens), P48426. PI5P4Kalpha enzyme, ADP-Glo luminescence, 60 min; hits give low values. max response, %. 330,000 compounds, 1.2% hits. AID 652105, 2013; active = max response of -50% or lower; inconclusive = between -30% and -50%; inactive = -30% or higher; also: value at the top dose of about 77 µM; % is scaled to controls: 0 for no effect and ±100 for the full control effect
#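 Enzyme plus substrate dispensed, test compounds pinned in, then ATP (5 microM final) added. After 60 min at RT, ADP-Glo reagent 1 for 45 min and reagent 2 for 30 min preceded luminescence imaging.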
# Rango dissoc inh: qHTS Assay for Inhibitors of RanGTP induced Rango (Ran-regulated importin-beta cargo) - Importin beta complex dissociation | Biochemical FRET Rango-importin beta, RanGTP-induced dissociation | AID 540253, 2011 | Snurportin-1 (Homo sapiens) + GTP-binding nuclear protein Ran (Homo sapiens) + Importin … | Potency, µM (doses to about 46.1 µM), inactives show at the top dose activity change, negative = inhibition | 340,000 compounds, 0.071% hits; calls by dose curve; also: potency is read from the fitted curve at half-maximal effect; % of control where 0% means no effect; nearly all actives have a fitted effect of over 45% in size
#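 Two FRET readings bracket the reaction: one 5 min after compound meets Rango–importin beta, another 45 min after RanGTP-RCC1 (0.6 uM Ran, 0.2 uM RCC1, 2 mM GTP) is added. Only the second defines inhibition.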
# PLK1 PBD inh: qHTS for Inhibitors of PLK1-PDB (polo-like kinase 1 - polo-box domain): Primary Screen. Serine/threonine-protein kinase PLK1 (Homo sapiens), P53350. Plk1 PBD binding of FITC phosphopeptide, fluorescence polarization. Potency, µM, without a hit: max response, negative = inhibition, hits mostly inhibitors. 360,000 compounds, 2.8% hits. AID 720504, 2013; also: potency is read from the fitted curve at half-maximal effect; series mostly up to about 57 µM; % is scaled to controls: 0 for no effect and ±100 for the full control effect; nearly all actives have a fitted effect of over 65% in size
# Target sequence (P53350 whole entry, looked up, the tested form may be a part): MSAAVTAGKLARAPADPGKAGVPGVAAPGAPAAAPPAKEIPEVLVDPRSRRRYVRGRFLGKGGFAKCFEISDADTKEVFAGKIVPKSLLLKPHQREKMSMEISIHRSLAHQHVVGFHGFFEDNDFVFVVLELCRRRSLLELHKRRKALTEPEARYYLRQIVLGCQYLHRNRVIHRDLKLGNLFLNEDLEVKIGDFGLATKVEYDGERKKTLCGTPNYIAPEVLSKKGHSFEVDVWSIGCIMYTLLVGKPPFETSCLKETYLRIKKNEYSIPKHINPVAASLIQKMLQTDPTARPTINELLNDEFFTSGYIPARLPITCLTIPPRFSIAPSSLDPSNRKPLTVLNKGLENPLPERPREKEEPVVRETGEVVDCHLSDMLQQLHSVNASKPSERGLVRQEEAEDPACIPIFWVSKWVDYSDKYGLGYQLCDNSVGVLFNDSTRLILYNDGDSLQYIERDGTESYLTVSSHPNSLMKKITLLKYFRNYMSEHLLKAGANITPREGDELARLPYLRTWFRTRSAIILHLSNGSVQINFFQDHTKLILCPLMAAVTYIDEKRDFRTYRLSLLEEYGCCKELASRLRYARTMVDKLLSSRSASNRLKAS
# KAT2A inh: qHTS Assay for Inhibitors of GCN5L2. Histone acetyltransferase KAT2A (Homo sapiens), Q92830. GCN5L2 HAT assay, ThioGlo1 CoA-SH fluorescence. Potency, µM (top dose mostly 58.9 µM), inactives show at the top dose activity change, negative = inhibition, actives largely listed as inhibitors. 390,000 compounds, 0.21% hits. AID 504327, 2011; also: potency is read from the fitted curve at half-maximal effect; % is scaled to controls: 0 for no effect and ±100 for the full control effect
#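 ThioGlo1-coupled HAT assay: 20nM GCN5L2, 70uM acetyl-CoA, 75uM H3(1-25) peptide, pH 7.5. Fluorescence read at 340/540nm at start and after 20 min at room temperature.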
# VDR inhibitor: Inhibitors of the vitamin D receptor (VDR): qHTS; Vitamin D3 receptor (Homo sapiens), P11473; VDR-SRC2-3 peptide fluorescence polarization, 2 h; Potency, µM, for inactives: max response, negative = inhibition, actives largely listed as inhibitors; 400,000 compounds, 0.93% hits; also: potency is read from the fitted curve at half-maximal effect; % is scaled to controls: 0 for no effect and ±100 for the full control effect
#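 Compounds are added to VDR with labelled SRC2-3 coactivator peptide and held 2 h at room temperature. Inhibition of the VDR–peptide interaction is then read as a change in fluorescence polarization.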
# Rango-impB inh: qHTS Assay for Inhibitors of Rango (Ran-regulated importin-beta cargo) - Importin beta complex formation; 340,000 compounds, 0.031% hits; AID 540263, 2011; Rango CFP/YFP FRET sensor + importin beta, 45 min; Potency, µM (doses to about 92.2 µM), for the others: at the top dose inhibition of complex formation; Importin subunit beta-1 (Homo sapiens), Q14974; calls by dose curve;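 also: potency is read from the fitted curve at half-maximal effect; 0% = DMSO wells and 100% = buffer wells lacking importin beta; nearly all actives have a fitted effect of over 15% in size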
#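 FRET biosensor (snurportin 1 IBB flanked by EYFP and cerulean), 50 nM, with compound 5 min, then 0.125 microM importin beta in PBS, 1 mM DTT, 0.02% Tween-20, 0.1% BSA. CFP/YFP ratio read after 45 min at room temperature; pre-read flags interference.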
# * marks the source's active call; other numbers are inactive results; ? = inconclusive; . = no result given; [ ] = another dose, or the depositor's remark. Unless noted, calls follow the shape of the dose curve; as a rule, active = well fitted curve in the direction sought with a large enough effect; inconclusive = small, poorly fitted or top-dose-only effect, or another doubt; inactive = no such curve, though single readings can be large; an effect the other way counts as inactive or inconclusive.
SMILES,PI5P4Ka inh,Rango dissoc inh,PLK1 PBD inh,KAT2A inh,VDR inhibitor,Rango-impB inh
O=C(NCCCOC(=O)c1ccccc1)c1ccccc1,-3,11%,2%,.,0%,-2%
CCc1nnc(N/N=C/c2cc(Br)c(O)cc2O)n1N,-69*,-30%,-26%,-3%,5%,?
Cc1ccc(N2CCN(CC(O)COc3cccc(C)c3)CC2)cc1 (stereo unspecified),1,31%,4%,?,-7%,0%
CC(C)N(C)C(=O)c1ccc(OC2CCN(CCc3ccccc3)CC2)cc1,-9,-11%,1%,-1%,-4%,0%
CC(=O)NCCc1nc2ccccc2n1CCOc1ccccc1,1,23%,24µM*,-3%,-16%,4%
COc1ccc2c(c1)OC(=O)CC2c1ccc2c(c1)OCO2 (stereo unspecified),.,.,.,-6%[88.6 µM],-2%,.
N#CC1=C(SCC(=O)NCc2ccccc2)NC(=O)CC1c1ccco1 (stereo unspecified),-30,-19%,9.5µM*,-18%,-11%,-1%
O=C(C1CC=CCC1)N1CCN(C(=O)C2CC=CCC2)CC1 (stereo unspecified),-5,19%,30µM*,-2%,-22%,-2%
CS(=O)(=O)N1CCC(N2CCN(Cc3ccccc3)C(=O)C2=O)CC1,.,.,.,4%,-6%,.
O=c1c(-c2ccc(Cl)cc2)coc2c(CN3CCOCC3)c(O)ccc12,-18,28%,19µM*,-17%,-3%,-3%
CCc1ccc(NC(=O)C(=O)NCC(c2cccnc2)N2CCN(Cc3ccccc3)CC2)cc1 (stereo unspecified),.,.,.,-6%,-8%,.
CCN1CCc2nc3sc(C(=O)c4ccccc4)c(N)c3cc2C1,.,.,.,-5%,10%,.
COc1ccc2c(c1)c(=O)c(C(=O)c1ccccc1)cn2CC(=O)Nc1ccc2c(c1)OCO2,.,.,.,-14%,-6%,.
O=C1NC(=S)S/C1=C\c1ccc(SCc2ccco2)o1,-99*,-28%,3µM*,14µM*,45µM*,?
CCOC(=O)c1ccc2c(c1)sc1nc(-c3ccc(OCC)cc3)cn12,.,.,.,-2%,-3%,.
Oc1ccccc1N1CCN(c2nnnn2-c2ccccc2)CC1,-11,36%,30µM*,-9%,?,-1%
Cc1ccc(CN(C)C2CCN(C)CC2)cc1,-2,-10%,24µM*,-2%,-20%,0%
O=[N+]([O-])c1ccc(CSc2nnc(Cc3ccccc3)n2-c2ccc(F)cc2)cc1,20,9%,-3%,2%,-15%,1%
O=C(O)c1cc(NN=Nc2cccc([N+](=O)[O-])c2)cc([N+](=O)[O-])c1,?,1%,-15%,-6%,7%,5%
O=C(OCC(=O)N1N=C(c2ccc(Cl)cc2)CC1c1ccco1)c1ccco1 (stereo unspecified),4,-3%,2%,-14%,-12%,1%
COc1ccc(NC(=S)NNc2ccc(C(=O)O)cc2)cc1,-9,0%,?,-5%,32µM*,3%
CCCN(CCC)CCCNC(=O)c1sc2nc3n(c(=O)c2c1C)CCC3,.,.,.,4%,4%,.
CC(=O)N1CCc2cc(S(=O)(=O)NC(Cc3ccccc3)C(=O)Nc3ccc(C)cc3C)ccc21 (stereo unspecified),.,.,.,-5%,-1%,.
O=S(=O)(c1ccccc1)N1CCC[C@@]2(CCN(c3ccccc3)C2)C1,.,.,.,-13%,32µM*,.
c1ccc(Nc2nc(NCc3ccco3)nc3nccnc23)cc1,.,.,.,.,0%,.
SMILES,PI5P4Ka inh,Rango dissoc inh,PLK1 PBD inh,KAT2A inh,VDR inhibitor,Rango-impB inh
CCCn1nnnc1NCc1c(F)cccc1Cl,-15,8%,8.4µM*,-3%,?,1%
CCOC(=O)c1sc(N2N=C(C)/C(=C\c3ccc(OCC(=O)OC)cc3)C2=O)nc1C,-5,-2%,13µM*,-4%,?,5%
COc1ccc2c(c1)-c1ccccc1S(=O)(=O)N2C(C)=O,.,-5%,27µM*,-1%,-2%,-2%
COc1ccc(N2CC3=C(C2=O)C(c2ccc(O)c(OC)c2)NC(=O)N3C)cc1 (stereo unspecified),.,.,.,-2%,-7%,.
CCCCCNC(=O)C1CCC(Cn2c(=O)c3sccc3n(CC)c2=O)CC1 (stereo unspecified),.,.,.,-13%,-7%,.
COc1cc(C(=O)N2CC(=O)Nc3ccc(C)cc3C2c2ccc(F)cc2)cc(OC)c1OC (stereo unspecified),.,.,.,-6%,6%,.
CC(C)(C)c1ccc(O)c(/C=N\O)c1,8,6%,-1%,-4%,4%,4%
COc1ccc(-c2[nH]ncc2CN2CCC(N3CCSCC3)CC2)c(F)c1,-5,-2%,15µM*,-4%,-27%,2%
CCCc1[nH][nH]c(=O)c1C(c1ccc(Br)cc1)C(C#N)C#N (stereo unspecified),.,-11%,6µM*,-4%,79µM*,-3%
CCCCCOc1ccc(C(O)C(CN2CCOCC2)c2ccccc2)cc1 (stereo unspecified),1,13%,27µM*,-13%,-17%,-2%
CCOC(=O)N1CCC(NC(=O)c2ccc3c(c2)N(Cc2ccc(F)cc2)C(=O)c2ccccc2S3=O)CC1 (stereo unspecified),.,.,.,-7%,1%,.
COc1ccc(C(=S)N(C)C)cc1OC,-12,3%,19µM*,10%,?,0%
Cc1cc(F)c(Nc2ncnc3cc(OCc4ccccc4)ccc23)cc1O,.,.,.,19%,12%,.
COc1cc(/C=C2/C(=N)N3C(c4ccccc4)=CSC3=NC2=O)ccc1OCC(=O)O,-52*,?,?,-1%,-24%,?
O=C(CSc1nnc(-c2ccccc2)o1)c1nnc(-c2ccccc2)o1,-53*,?,-23%,-13%,13%,?
CN1C(=O)/C(=C/c2ccc(O)c([N+](=O)[O-])c2)NC1=S,-56*,0%,-2%,-2%,8%,?

# Bioassay records from PubChem.
